# Measurements: PubChem BioAssay AID652180 (National Center for Advancing Translational Sciences (NCATS), 2013)
# Inconclusive results are not listed. Values without a mark were called inactive. Active and inactive are the calls of the source. Calls come from the whole dose curve; as a rule, active = well fitted inhibition curve with a large enough effect; inconclusive = small, poorly fitted or top-dose-only effect; inactive = no such curve, though single readings can be large or run the other way.
# Assay: qHTS Assay for Lipid Storage Modulators: 3T3L1 Assay against Probe and Analogs
# Conditions: 3T3-L1 lipid droplets, BODIPY imaging, oleic acid, 18-24 h; series mostly up to 46.1 µM; activity change, negative = decreased lipid storage: at the top concentration
# Description: Storing lipids as a reservoir for energy or the anabolism of elementary metabolites is a common feature of probably all cells and is conserved from bacteria to humans. The universal cellular lipid storage organelle is the so-called lipid storage droplet (LD). Although ubiquitous, LDs share a simple structure composed of a hydrophobic core that harbors the storage lipids, which is shielded by a droplet-specific phospholipid monolayer to which proteins are attached. The current model of LD biogenesis involves an incorporation of the lipid core into the membrane leaflets of the endoplasmic reticulum (ER) followed by a subsequent budding-like maturation of a LD, which ultimately pinches off. Once released, LD volume can increase by localized lipogenesis or fusion of existing droplets. Storage lipids are re-mobilized enzymatically by lipase activity. Lipase regulation in the adipocyte is heavily studied and involves multiple components including catecholamine signaling, the LD-associated proteins Perilipin and comparative gene identification-58 (CGI-58) and at least two lipases named hormone sensitive lipase (HSL) and adipocyte triglyceride lipase (ATGL). LD regulation outside of the adipocyte is poorly understood and only few components are known. However, there is an urgent need to learn more about ectopic fat depots as mislocalized storage of lipids, for example in the liver or muscle, is an eminent health problem associated with insulin resistance or the metabolic syndrome. We developed a laser-scanning cytometer assay to enable 1,536-well screening and combined the results of the small molecules screen with an RNAi database based on lipid storage. In this assay we tested analogs of the probe against a mammalian cell line (3T3L1), to see if these small molecules could disrupt lipid storage. NIH Molecular Libraries Probe Production Centers Network [MLPCN] NIH Chemical Genomics Center [NCGC] MLPCN Grant: MH085686 Assay Submitter (PI): Mathias Beller, Max-Planck-Institut fur Biophysikalische Chemie
# 3T3L1 cells were obtained from ATCC (CL-173). 4 uL of cells at 1.25 X 105 cell/mL were dispensed into 1536 well Poly-D-Lysine coated black with clear bottom imaging plates (Corning, #7356) to obtain 500 cells/well, and cultured at 37 °C, 95% humidity, and 5% CO2 overnight. The culture medium used was OPTI-MEM containing 5% fetal bovine serum (FBS). Triacsin C (Sigma-Aldrich T-4540), an inhibitor of long-chain fatty acyl CoA synthetase that blocks synthesis of triglycerides, was used as a positive control for lipid under-storage. A total of 23 nL of compounds dissolved in DMSO at different concentrations were transferred to the assay plates using a Kalypsys 1536-pin tool, the final DMSO concentration was 0.46%. One microliter of oleic acid at 400 uM (Calbiochem, #4954) was added to induce lipid droplet formation in the cells, and the plates were lidded. After 18-24 hours of incubation at 37 °C, 95% humidity, and 5% CO2, cells were fixed (8 % paraformaldehyde in PBS, 30 min, room temperature), washed three times with PBS, then stained for lipid droplet and nucleus using 4uL of PBS solution containing BODIPY lipid dye 493/503 (1:2000 dilution, Life Technologies, #3922) and Hoechst 33342 (1:1000, Life Technologies, #H3570) with Washer dispenser EL406(Biotek). Images were acquired using InCell 2000 (GE). Number of cells, number of lipids and sizes of lipids were analysis using GE Investigator software.
SMILES,"activity change, negative = decreased lipid storage",Potency
CC(C)(C)OC(=O)NCCOCCOCCOc1cccc(-n2ncc3c2CCCC3NC(=O)c2ccccn2)c1 (centres undefined),47%,
CCOC(=O)C1CCN(C(=O)C(C)(C)NC(=O)Nc2cccc(-c3csc(C)n3)c2)CC1,-27.4%,
O=C(NC1CCCc2c1cnn2-c1ccc(F)cc1F)c1ccccc1 (centres undefined),,inactive
CCOc1ccc(CCNC(=O)c2ccc3[nH]ccc3c2)cc1OCC,8.17% [at 38.8 µM],
Cc1ccc(NC(=O)c2ccc(CN3CCN(C)CC3)cc2)cc1Nc1nc(-c2cccnc2)cs1,55.2%,
CCOc1ccc(CCNC(=O)c2cc3sccc3n2C(C)C)cc1OCC,,29.6 nM (active)
O=C(NCCc1ccc2c(c1)OCO2)c1cc2sccc2n1Cc1ccccc1,-41.2%,
CCOC(=O)C1CCN(C(=O)C(C)(C)NC(=O)Nc2cccc(C(=O)OC)c2)CC1,-25.1%,
Cc1cn(-c2cc(NC(=O)c3ccc(C)c(Nc4nccc(-c5cccnc5)n4)c3)cc(C(F)(F)F)c2)cn1,-41.8%,
CCOc1ccc(CCNC(=O)c2ccccn2)cc1OCC,-36%,
CC(C)(C)OC(=O)NCCOCCOCCOCCn1ncc2c1CCCC2NC(=O)c1ccccn1 (centres undefined),-33.2%,
O=C(NC1CCCc2c1cnn2-c1ccc(F)cc1F)c1ccn[nH]1 (centres undefined),-26.1%,
CCn1c(C(=O)NCCc2ccc(OC)c(OC)c2)cc2sccc21,-29.2%,
CCOC(=O)C1CCN(C(=O)C(C)(C)NC(=O)Nc2ccc(OC)c(Cl)c2)CC1,-43.9%,
CCOc1ccc(CCNC(=O)c2cc3ccccc3n2Cc2ccc(Cl)c(F)c2)cc1OCC,,18.7 nM (active)
O=C(NC1CCCc2c1cnn2-c1ccc(F)cc1F)c1ccsc1 (centres undefined),55.2%,
CCOc1cc(F)c(CCNC(=O)c2cc3sccc3n2Cc2ccccc2)cc1OCC,,14.8 nM (active)
CCOC(=O)C1CCN(C(=O)C(C)(C)NC(=O)Nc2ccc(N)cc2)CC1,17.4%,
CCOc1ccc(CCNC(=O)c2cc3sccc3n2Cc2ccccn2)cc1OCC,,23.5 nM (active)
CC(C)(NC(=O)Nc1ccccc1Cl)C(=O)N1CCC(C(=O)O)CC1,-34.4%,
COc1nc(-c2ccc3c(c2)OCO3)n(-c2ccc(NC(=O)CSc3ccccc3)cc2)n1,6.57%,
O=C(N[C@H]1CCCc2c1cnn2-c1ccc(F)cc1F)c1ccccn1,98.8%,
O=C(NC1CCCc2c1cnn2-c1ccc(F)cc1F)c1ccc(C2(C(F)(F)F)N=N2)cc1 (centres undefined),78.7%,
COc1cc(C)c(Sc2cnc(NC(=O)c3ccc(CNC(C)C(C)(C)C)cc3)s2)cc1C(=O)N1CCN(C(C)=O)CC1 (centres undefined),,3320 nM (active)
CCOc1ccc(CCNC(=O)c2cnon2)cc1OCC,-17.2%,
CCOC(=O)C1CCN(C(=O)C2(NC(=O)Nc3ccccc3Cl)CC2)CC1,-13.9%,
O=C(NC1CCCc2c1cnn2-c1ccc(F)cc1F)C1CCCCN1 (centres undefined),-11.6%,
CC(C)(C)OC(=O)NC1CCCc2c1cnn2-c1ccc(F)cc1F (centres undefined),54.4%,
O=C(NC1CCCc2c1cnn2-c1ccc(F)cc1F)c1ccccn1 (centres undefined),,inactive
